# Reference: ChEMBL document CHEMBL2218924, “A broad activity screen in support of a chemogenomic map for kinase signalling research and drug discovery” (Biochem J, 2013)
# Key:
# [1] = target: Ephrin type-A receptor 5 (Homo sapiens) (UniProt P54756); details: at 1 µM
# [2] = target: Ephrin type-A receptor 5 (Homo sapiens) (UniProt P54756); details: at 10 µM
# [3] = target: Ephrin type-A receptor 7 (Homo sapiens) (UniProt Q15375); details: at 1 µM
# [4] = target: Ephrin type-A receptor 7 (Homo sapiens) (UniProt Q15375); details: at 10 µM
# [5] = target: T1, Ephrin type-A receptor 8 (Homo sapiens) (UniProt P29322); details: at 1 µM
# T1 sequence (whole entry): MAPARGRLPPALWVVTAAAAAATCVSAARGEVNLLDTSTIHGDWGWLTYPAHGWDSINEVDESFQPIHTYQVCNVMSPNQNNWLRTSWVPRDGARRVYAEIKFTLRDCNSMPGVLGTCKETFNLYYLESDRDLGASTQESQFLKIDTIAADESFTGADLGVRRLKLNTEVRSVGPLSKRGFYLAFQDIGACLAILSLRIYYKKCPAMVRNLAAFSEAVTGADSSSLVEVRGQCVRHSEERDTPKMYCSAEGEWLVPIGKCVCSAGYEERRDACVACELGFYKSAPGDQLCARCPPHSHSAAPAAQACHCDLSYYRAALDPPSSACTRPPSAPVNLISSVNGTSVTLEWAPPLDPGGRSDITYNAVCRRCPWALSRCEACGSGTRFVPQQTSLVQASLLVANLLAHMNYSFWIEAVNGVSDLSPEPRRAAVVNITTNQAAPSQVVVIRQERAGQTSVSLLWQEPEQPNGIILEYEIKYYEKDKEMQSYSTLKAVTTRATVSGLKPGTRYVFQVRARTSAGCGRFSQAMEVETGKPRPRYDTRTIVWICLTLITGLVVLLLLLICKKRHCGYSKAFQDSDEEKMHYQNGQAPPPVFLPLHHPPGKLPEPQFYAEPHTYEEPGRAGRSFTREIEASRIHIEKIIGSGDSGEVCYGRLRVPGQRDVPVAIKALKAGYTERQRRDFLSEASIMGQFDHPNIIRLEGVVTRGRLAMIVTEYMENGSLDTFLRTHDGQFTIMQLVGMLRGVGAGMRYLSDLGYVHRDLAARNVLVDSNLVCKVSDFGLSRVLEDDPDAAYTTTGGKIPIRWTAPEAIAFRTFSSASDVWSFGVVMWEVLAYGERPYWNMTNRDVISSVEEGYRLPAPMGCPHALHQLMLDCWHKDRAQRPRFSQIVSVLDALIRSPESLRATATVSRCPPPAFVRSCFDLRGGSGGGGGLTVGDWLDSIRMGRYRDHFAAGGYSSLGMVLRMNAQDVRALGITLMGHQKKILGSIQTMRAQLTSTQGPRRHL
# [6] = target: T1, Ephrin type-A receptor 8 (Homo sapiens); details: at 10 µM
# Ephrin type-A receptor 7 (Homo sapiens), sequence (Q15375 28-998 limits assumed): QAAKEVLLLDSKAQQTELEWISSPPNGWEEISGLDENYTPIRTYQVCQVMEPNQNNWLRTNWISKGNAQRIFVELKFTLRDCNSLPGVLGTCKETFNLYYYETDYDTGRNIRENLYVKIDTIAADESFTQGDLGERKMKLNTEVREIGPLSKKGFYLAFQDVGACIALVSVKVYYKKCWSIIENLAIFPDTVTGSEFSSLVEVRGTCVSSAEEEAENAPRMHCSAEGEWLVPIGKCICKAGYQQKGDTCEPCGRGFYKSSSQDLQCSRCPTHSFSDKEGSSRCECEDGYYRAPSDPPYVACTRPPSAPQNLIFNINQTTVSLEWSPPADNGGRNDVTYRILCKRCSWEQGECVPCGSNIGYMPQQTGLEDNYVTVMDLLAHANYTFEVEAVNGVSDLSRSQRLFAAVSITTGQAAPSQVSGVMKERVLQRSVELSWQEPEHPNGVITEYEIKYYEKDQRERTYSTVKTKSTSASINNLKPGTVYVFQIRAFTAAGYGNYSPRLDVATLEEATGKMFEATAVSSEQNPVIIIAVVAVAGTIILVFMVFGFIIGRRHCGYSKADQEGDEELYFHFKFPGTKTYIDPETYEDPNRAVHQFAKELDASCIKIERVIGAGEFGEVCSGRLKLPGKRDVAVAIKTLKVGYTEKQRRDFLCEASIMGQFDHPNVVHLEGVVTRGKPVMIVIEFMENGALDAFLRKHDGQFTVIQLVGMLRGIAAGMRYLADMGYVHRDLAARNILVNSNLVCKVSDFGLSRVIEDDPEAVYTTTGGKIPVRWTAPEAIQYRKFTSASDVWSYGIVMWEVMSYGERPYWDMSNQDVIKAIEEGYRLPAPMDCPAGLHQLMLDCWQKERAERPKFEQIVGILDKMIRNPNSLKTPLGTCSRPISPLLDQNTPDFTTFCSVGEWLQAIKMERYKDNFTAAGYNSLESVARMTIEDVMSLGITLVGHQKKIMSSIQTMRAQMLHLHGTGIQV
# Ephrin type-A receptor 5 (Homo sapiens), sequence (P54756 whole entry): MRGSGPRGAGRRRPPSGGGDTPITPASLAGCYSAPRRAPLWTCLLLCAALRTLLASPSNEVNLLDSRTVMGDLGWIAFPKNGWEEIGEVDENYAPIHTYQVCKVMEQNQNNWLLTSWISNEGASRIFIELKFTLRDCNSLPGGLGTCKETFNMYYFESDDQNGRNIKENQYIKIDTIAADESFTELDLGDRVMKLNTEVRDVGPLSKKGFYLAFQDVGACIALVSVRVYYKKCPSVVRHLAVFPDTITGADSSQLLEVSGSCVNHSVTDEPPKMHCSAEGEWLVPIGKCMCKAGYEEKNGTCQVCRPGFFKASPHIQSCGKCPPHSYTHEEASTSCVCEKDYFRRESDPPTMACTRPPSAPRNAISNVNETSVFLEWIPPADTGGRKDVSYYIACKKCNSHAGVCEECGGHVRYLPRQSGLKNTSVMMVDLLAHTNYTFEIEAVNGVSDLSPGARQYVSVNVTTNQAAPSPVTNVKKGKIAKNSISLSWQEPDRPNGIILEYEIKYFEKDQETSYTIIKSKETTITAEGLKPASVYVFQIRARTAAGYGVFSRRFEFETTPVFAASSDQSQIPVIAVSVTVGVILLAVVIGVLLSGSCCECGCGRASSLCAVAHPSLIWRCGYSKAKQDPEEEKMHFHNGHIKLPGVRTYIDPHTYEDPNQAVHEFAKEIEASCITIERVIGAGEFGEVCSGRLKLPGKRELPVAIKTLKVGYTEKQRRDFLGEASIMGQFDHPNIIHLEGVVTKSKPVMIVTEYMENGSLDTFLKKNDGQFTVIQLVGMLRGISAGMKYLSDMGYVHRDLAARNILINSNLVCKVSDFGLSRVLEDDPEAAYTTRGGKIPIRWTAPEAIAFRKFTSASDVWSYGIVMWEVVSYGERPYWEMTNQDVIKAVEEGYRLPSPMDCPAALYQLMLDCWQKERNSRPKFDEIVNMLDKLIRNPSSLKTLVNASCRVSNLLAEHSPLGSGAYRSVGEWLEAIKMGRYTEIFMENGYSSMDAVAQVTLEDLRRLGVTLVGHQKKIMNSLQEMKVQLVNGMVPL
smiles,measurement,setting,value
O=C1NC(=O)c2c1c1c3ccccc3n3c1c1c2c2ccccc2n1C1CCC3O1,residual activity,[1],94%
same,residual activity,[2],92%
same,residual activity,[3],100%
same,residual activity,[4],100%
same,residual activity,[5],96%
same,residual activity,[6],94%
